Experiment [1] has as its target T1, Ephrin type-A receptor 3 (Homo sapiens) (UniProt P29320).
T1 sequence (whole entry): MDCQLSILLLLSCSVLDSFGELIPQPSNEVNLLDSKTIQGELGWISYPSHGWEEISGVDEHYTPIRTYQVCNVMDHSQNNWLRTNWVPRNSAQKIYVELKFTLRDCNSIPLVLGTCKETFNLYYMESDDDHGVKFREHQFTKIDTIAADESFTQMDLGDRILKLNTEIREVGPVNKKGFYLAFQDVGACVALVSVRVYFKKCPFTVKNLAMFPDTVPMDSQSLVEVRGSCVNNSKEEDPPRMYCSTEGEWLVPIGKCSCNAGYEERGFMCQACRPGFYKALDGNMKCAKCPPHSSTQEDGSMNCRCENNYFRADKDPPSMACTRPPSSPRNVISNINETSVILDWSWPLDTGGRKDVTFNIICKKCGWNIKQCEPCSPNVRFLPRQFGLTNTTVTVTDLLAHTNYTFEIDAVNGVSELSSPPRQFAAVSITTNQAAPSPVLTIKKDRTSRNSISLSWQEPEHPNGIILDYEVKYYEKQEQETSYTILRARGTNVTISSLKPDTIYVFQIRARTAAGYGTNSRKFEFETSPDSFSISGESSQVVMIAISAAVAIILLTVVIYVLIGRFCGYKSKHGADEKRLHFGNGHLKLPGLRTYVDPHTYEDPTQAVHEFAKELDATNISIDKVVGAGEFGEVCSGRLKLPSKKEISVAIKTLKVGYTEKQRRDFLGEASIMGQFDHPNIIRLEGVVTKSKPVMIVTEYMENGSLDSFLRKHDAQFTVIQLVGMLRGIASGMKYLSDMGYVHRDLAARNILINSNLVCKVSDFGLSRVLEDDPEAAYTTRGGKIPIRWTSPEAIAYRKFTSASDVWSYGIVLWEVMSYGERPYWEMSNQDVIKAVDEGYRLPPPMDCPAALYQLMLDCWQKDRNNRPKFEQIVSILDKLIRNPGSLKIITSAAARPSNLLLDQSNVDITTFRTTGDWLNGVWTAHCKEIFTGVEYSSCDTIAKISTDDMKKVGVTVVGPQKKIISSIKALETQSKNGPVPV
As to conditions: at 10 µM.

In experiment [2] the target is Ephrin type-A receptor 4 (Homo sapiens) (UniProt P54764). Particulars: at 1 µM.
Ephrin type-A receptor 4 (Homo sapiens), sequence (P54764 whole entry): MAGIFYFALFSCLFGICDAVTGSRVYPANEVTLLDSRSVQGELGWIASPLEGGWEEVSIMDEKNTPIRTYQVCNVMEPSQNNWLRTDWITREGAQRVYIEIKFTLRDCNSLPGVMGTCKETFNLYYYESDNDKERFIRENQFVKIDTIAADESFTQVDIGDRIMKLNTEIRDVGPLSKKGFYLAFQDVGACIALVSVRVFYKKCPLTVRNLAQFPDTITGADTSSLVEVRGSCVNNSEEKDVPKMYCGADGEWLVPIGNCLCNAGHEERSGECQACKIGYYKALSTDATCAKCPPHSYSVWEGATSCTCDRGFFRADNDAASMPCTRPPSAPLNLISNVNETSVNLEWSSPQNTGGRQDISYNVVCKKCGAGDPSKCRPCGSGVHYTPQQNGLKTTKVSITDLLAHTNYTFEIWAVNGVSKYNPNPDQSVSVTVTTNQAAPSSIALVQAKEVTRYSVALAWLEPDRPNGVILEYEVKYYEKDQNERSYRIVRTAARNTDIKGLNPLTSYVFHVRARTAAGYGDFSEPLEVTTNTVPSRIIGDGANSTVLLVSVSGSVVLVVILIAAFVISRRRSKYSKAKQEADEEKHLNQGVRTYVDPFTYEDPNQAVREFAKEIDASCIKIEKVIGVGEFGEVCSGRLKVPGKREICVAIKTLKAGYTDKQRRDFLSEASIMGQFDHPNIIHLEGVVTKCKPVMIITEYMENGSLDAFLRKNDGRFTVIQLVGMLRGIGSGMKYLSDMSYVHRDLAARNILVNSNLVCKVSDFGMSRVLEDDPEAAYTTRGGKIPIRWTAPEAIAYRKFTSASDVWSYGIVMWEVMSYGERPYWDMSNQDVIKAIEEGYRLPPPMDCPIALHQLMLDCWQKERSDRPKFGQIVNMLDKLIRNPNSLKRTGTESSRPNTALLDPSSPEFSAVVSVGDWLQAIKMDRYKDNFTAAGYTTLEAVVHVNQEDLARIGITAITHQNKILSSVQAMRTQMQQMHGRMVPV
Experiment [3] has the same target. As to conditions: at 10 µM.
The target of experiment [4] is Ephrin type-A receptor 5 (Homo sapiens) (UniProt P54756). Particulars: at 1 µM.
Ephrin type-A receptor 5 (Homo sapiens), sequence (P54756 whole entry): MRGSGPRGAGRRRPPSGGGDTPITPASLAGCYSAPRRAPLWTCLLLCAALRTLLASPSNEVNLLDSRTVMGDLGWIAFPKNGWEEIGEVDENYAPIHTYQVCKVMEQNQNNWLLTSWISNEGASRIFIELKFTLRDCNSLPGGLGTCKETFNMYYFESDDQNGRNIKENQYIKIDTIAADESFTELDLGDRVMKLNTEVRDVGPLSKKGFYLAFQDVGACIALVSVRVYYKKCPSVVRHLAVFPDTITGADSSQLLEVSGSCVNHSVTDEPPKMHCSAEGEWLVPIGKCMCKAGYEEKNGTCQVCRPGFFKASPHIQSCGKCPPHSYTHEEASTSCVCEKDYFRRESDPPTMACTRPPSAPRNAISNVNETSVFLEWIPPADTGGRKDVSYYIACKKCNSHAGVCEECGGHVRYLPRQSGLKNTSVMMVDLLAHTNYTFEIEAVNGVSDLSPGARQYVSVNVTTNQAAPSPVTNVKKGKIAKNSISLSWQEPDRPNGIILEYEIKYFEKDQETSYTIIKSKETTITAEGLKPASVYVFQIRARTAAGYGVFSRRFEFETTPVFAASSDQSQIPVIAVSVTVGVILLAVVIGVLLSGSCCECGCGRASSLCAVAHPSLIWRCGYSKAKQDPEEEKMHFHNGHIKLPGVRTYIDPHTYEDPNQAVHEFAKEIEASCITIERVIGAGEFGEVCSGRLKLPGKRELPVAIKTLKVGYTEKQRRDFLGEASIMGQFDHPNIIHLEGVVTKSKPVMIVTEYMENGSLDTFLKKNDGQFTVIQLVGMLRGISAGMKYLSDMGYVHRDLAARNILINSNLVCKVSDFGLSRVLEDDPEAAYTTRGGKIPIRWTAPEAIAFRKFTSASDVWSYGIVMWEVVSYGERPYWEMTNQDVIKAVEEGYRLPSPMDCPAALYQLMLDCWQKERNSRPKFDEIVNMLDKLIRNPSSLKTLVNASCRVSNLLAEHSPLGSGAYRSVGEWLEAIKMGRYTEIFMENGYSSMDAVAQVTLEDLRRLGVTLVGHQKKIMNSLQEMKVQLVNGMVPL
The target is the same in experiment [5]. Particulars: at 10 µM.
The target in experiment [6] is Ephrin type-A receptor 7 (Homo sapiens) (UniProt Q15375). As to conditions: at 1 µM.
Ephrin type-A receptor 7 (Homo sapiens), sequence (Q15375 28-998 limits assumed): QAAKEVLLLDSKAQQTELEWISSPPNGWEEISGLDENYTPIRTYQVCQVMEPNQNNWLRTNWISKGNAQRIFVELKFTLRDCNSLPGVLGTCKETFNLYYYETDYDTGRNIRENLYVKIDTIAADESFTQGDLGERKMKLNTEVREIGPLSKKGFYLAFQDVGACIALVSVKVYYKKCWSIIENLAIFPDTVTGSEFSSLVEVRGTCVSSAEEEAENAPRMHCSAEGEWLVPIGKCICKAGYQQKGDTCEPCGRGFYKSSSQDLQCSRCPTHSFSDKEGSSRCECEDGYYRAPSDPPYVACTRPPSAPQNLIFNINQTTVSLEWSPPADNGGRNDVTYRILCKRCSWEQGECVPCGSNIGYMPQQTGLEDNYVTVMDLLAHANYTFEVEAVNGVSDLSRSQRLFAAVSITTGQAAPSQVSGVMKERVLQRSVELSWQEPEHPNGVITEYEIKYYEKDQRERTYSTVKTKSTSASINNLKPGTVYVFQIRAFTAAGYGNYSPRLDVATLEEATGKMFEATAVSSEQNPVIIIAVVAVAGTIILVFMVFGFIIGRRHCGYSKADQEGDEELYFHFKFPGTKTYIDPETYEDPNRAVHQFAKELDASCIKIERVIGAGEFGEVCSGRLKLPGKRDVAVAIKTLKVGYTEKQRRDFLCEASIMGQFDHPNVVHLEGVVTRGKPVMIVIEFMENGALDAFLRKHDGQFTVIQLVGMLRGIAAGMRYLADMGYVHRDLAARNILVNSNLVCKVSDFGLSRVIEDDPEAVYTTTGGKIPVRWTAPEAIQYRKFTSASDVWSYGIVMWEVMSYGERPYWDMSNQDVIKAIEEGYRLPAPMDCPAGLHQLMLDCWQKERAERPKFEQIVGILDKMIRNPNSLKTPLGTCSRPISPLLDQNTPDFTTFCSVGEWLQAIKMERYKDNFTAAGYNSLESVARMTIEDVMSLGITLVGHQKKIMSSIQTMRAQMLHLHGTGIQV
For experiment [7] the target is unchanged. Particulars: at 10 µM.
Experiment [8] deals with T2, Ephrin type-A receptor 8 (Homo sapiens) (UniProt P29322).
T2 sequence (whole entry): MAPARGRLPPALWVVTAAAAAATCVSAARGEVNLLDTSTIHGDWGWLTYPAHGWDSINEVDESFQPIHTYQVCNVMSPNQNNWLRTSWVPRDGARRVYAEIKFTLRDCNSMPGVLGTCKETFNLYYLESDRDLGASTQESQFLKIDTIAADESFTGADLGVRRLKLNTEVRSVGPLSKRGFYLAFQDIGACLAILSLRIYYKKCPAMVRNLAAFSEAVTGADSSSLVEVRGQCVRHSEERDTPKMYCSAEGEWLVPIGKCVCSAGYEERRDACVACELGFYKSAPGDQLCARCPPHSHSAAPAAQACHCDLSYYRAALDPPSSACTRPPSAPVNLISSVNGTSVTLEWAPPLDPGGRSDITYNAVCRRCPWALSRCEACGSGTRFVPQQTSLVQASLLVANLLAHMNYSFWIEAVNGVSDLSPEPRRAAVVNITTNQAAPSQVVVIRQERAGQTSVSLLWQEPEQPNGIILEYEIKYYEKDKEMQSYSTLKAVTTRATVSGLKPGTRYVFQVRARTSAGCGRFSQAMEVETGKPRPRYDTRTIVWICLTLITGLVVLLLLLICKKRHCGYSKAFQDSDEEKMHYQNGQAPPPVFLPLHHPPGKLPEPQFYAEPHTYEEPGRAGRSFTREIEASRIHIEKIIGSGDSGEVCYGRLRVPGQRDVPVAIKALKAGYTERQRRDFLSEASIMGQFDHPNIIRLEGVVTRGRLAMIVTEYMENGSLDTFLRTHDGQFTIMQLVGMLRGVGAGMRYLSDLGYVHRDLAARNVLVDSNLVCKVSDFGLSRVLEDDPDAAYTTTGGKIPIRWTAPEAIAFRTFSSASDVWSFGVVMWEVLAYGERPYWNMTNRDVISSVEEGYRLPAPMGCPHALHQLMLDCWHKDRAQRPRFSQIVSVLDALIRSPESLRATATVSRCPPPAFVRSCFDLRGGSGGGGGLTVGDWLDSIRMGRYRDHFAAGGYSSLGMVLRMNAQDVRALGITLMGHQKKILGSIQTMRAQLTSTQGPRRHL
Particulars: at 1 µM.

For experiment [9], the target named is T2, Ephrin type-A receptor 8 (Homo sapiens). Particulars: at 10 µM.
Experiment [10] deals with T3, Ephrin type-B receptor 1 (Homo sapiens) (UniProt P54762).
T3 sequence (whole entry): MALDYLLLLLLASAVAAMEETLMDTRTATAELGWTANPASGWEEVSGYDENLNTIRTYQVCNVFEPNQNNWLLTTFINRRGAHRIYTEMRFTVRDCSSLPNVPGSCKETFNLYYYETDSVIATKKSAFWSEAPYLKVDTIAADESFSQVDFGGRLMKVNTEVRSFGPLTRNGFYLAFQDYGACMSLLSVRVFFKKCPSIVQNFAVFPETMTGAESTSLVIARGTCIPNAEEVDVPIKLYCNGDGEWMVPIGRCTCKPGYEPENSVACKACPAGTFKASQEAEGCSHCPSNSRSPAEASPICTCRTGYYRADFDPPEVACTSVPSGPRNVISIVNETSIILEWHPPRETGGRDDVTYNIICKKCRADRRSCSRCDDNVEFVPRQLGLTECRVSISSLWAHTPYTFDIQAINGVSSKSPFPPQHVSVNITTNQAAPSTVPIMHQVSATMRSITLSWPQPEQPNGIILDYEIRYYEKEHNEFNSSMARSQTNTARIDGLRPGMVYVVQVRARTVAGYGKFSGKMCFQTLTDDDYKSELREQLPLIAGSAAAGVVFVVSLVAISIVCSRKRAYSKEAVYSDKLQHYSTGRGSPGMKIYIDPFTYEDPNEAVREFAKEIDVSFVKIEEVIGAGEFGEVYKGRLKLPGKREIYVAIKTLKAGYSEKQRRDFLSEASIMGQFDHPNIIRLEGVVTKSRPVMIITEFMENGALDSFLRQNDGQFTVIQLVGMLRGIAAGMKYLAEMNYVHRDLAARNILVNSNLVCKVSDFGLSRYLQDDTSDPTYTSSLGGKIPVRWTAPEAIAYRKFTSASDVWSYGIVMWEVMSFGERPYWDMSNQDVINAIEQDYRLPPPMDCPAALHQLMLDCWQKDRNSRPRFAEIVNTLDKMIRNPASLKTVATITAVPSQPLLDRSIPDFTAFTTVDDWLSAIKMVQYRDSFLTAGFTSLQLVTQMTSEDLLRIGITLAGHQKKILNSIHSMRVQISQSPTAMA
Particulars: at 1 µM.

For the compound `Oc1ccc(Nc2nc(-c3ccc(Cl)cc3)cs2)cc1`, the residual activity is 111% in [1]; 113% in experiment [2]; 103% in [3]; 112% in [4]; 86% in experiment [5]; 105% in experiment [6]. For the same compound, the residual activity in experiment [7] amounted to 102%; in experiment [8] it was 99%; in experiment [9], 96%; in [10], 108%.

(Values after ChEMBL document CHEMBL2218924, “A broad activity screen in support of a chemogenomic map for kinase signalling research and drug discovery” (Biochem J, 2013).)
